The campaign covered roughly 150,000 compounds. About 190 (0.13%) were called active. Entries that show only a call come without a potency. Roughly 2% stayed inconclusive and do not appear here. Calls follow the shape of the dose curve; as a rule, active = well fitted inhibition curve with a large enough effect; inconclusive = small, poorly fitted or top-dose-only effect; inactive = flat fitted curve, though single readings scatter. This excerpt belongs to a sample that is enriched for actives.

This is an account of results in PubChem BioAssay AID1452 (National Center for Advancing Translational Sciences (NCATS), 2008).
Potency is read from the fitted curve at half-maximal effect.

Sequence of Polyunsaturated fatty acid lipoxygenase ALOX12 (Homo sapiens) (P18054 whole entry, looked up): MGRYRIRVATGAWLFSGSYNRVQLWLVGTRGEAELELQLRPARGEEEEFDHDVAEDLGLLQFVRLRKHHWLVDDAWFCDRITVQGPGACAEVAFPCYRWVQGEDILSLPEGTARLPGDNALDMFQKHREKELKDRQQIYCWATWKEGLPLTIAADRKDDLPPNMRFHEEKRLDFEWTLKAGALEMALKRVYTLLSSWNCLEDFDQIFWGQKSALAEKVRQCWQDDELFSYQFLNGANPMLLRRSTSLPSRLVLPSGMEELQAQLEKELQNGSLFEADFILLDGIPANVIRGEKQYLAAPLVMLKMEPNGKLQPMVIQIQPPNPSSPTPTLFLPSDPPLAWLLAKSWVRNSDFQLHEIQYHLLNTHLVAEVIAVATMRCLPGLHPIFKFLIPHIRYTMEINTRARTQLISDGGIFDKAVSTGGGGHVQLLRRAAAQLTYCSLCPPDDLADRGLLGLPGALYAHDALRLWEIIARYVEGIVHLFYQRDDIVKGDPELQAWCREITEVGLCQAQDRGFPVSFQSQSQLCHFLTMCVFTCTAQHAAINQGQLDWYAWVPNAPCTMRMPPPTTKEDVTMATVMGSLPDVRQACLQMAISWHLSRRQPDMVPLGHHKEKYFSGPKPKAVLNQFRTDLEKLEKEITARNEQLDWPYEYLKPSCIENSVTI

This test addresses Polyunsaturated fatty acid lipoxygenase ALOX12 (Homo sapiens) (UniProt P18054). Kind of test: qHTS Assay for Inhibitors of 12-hLO (12-human lipoxygenase). Also: nearly all actives have a fitted effect of over 55% in size. As to conditions: purified 12-hLO, xylenol orange hydroperoxide absorbance; series mostly up to 57.1 µM. From the text:
Assay Provider: Holman, T.R., University of California, Santa Cruz Screening Center PI: Austin, C.P. Screening Center: NIH Chemical Genomics Center [NCGC] Human lipoxygenase 12hLO is a member of the closely related lipoxygenase family of enzymes which catalyze the site-specific oxidation of arachidonic acid to various hormone precursor molecules and as such is a candidate for drug development in a variety of disease areas, such as cancer and inflammation. Inhibition of 12hLO activity was screened by utilizing arachidonic acid as a substrate. The extent of hydroperoxide product formation was measured by a secondary chromogenic reaction in which xylenol orange (XO, Sigma-Aldrich, cat. number 39,818-7) reacts with the ferric ions produced from the reaction between the hydroperoxide and ferrous ions. The Fe(III)-XO complex is characterized with red-shifted absorbance at 560 nm. A purified preparation of human 12hLO was supplied by Professor Ted Holman, University of California, Santa Cruz.
Assay Protocol: Buffer: 25 mM Hepes pH 7.0, 0.01% Triton X-100. Reagents/Controls: Buffer in columns 3 and 4 as negative control (no enzyme). Substrate solution: 40 uM arachidonic acid (Sigma-Aldrich, St. Louis, MO) final concentration dispensed throughout the plate. Enzyme: 150 nM 12hLO final concentration in columns 1, 2, 5-48. Column 1 is neutral (100% activity). Column 2 contained pin-transferred titration of NDGA (nordihidroguaiaretic acid, Sigma-Aldrich, N 5023, top concentration 20 mM in DMSO, then 1:3 dilution in duplicate). (Dilution factor: 23 nL into 4 uL.) Chromogenic detection reagent (divalent iron/xylenol orange, Fe-XO): 200 uM xylenol orange plus 300 uM ferrous ammonium sulfate prepared freshly in 50 mM sulfuric acid. Assay Steps: Three uL of enzyme were dispensed to 1536-well Greiner black clear bottom plates. Compounds and controls (23 nL) were transferred via Kalypsys PinTool. The plates were incubated for 15 min at room temperature, and then 1 uL of substrate solution was added to start the reaction. After room temperature incubation for 30 minutes, 4 uL of Fe-XO solution was added to each well and the plates were incubated for 30 min. The absorbance at 405 and 573 nm were measured using ViewLux (Perkin-Elmer) High-throughput CCD imager and absorbance protocol settings. The 573-to-405 absorbance ratio was used to compute reaction progress.
Turning to `COc1cc(OC)c2c(c1)OC(=O)CC2c1cc(OC)c(OC)c(OC)c1` (stereo not drawn), the activity change, negative = inhibition was -5.58% [at 0.00818 µM] (inactive).

Take `O=C(CSC1CC(=O)N(CCc2ccccc2)C1=O)Nc1ccc(Cl)cc1` (stereo not drawn): the activity change, negative = inhibition result was “inactive”.

For `COc1cccc(NC(=S)NCCCN2CCOCC2)c1`, the activity change, negative = inhibition result is “inactive”.

For the molecule `Cc1ccnc(-n2sc3ccccc3c2=O)n1`, the Potency was 12.6 µM (active).

As to `CCOC(=O)c1cnc2ccc(F)cc2c1Nc1ccc2c(c1)OCCO2`, the activity change, negative = inhibition entry is “inactive”.

With `COc1cc(OC)cc(C(=O)Nc2ccc(S(=O)(=O)Nc3cc(C)on3)cc2)c1`, the activity change, negative = inhibition result was “inactive”.

For the molecule `COC(=O)CCCC1=CC2=CC(=O)C(C)(OC(=O)c3cccs3)C(=O)C2=CN1c1ccc(CO)cc1` (stereo not drawn), the activity change, negative = inhibition is -2.32% [at 11.4 µM] (inactive).

For `CC(=O)c1c(O)cc2n(c1=O)-c1ccc(Cl)cc1C2(C)C`, the activity change, negative = inhibition result is “inactive”.

Consider `CCOC(=O)C1=C(C)c2ccccc2OC1(C)C(=O)OCC` (stereo not drawn), for which the activity change, negative = inhibition was -0.153% [at 0.00818 µM] (inactive).

For the molecule `COc1ccc(C(=O)Nc2ccc(S(=O)(=O)NC(C)C)cc2)cc1`, the activity change, negative = inhibition result was “inactive”.

Consider `CC(=O)c1c(C)[nH]c(C(=O)COC(=O)c2cccc(S(=O)(=O)N(C)c3ccccc3)c2)c1C`, for which the activity change, negative = inhibition result is “inactive”.

On to `COc1ccc(Cl)cc1C(=O)NCC#N`, for which the activity change, negative = inhibition entry is “inactive”.

With `CC1=C(/C=C/C(C)=C/C=C/C(C)=C/C=C/C=C(C)/C=C/C=C(C)/C=C/C(=O)[C@]2(C)C[C@@H](O)CC2(C)C)C(C)(C)C[C@H](O)C1`, the activity change, negative = inhibition was -3.45% [at 0.00818 µM] (inactive).

Regarding `COc1cc(NS(=O)(=O)c2ccc(N/C=C(\C=O)c3nc4cc(Cl)ccc4o3)cc2)nc(OC)n1`, the Potency is 15.8 µM (active).

Regarding `CC1(C)O[C@@H]2C[C@@H]3[C@H]4C[C@@H](F)C5=CC(=O)C=C[C@]5(C)[C@@]4(F)[C@@H](O)C[C@]3(C)[C@]2(C(=O)CO)O1`, the activity change, negative = inhibition was -0.431% [at 0.00818 µM] (inactive).

With `CC1CCCCN1S(=O)(=O)c1ccc(S(=O)(=O)N(CC(=O)Nc2ccccc2)Cc2cccs2)cc1` (stereo not drawn), the activity change, negative = inhibition entry was “inactive”.

`CC(C)Oc1ccc(CCc2n[nH]c(=S)n2Cc2ccccc2)cc1`: the Potency was 31.6 µM (active).

On to `COC(=O)Cc1ccc(NC(=S)NCc2ccc(Cl)cc2)cc1`, for which the activity change, negative = inhibition entry was “inactive”.

With `Cc1ccc(S(=O)(=O)N(Cc2ccc(Cl)cc2)c2ccccc2C(=O)NCc2cccnc2)cc1`, the activity change, negative = inhibition entry is “inactive”.

In the case of `O=C(CN1CCN(c2ccc(O)cc2)CC1)NC1CCCc2ccccc21` (stereo not drawn), the activity change, negative = inhibition entry is “inactive”.

As to `Cc1ccc(C(=O)COC(=O)CCN2C(=O)C3C4CC(C(Br)C4Br)C3C2=O)cc1` (stereo not drawn), the activity change, negative = inhibition entry was “inactive”.

For the molecule `COc1cc(NC(=O)Nc2ccc(C)cc2)cc([N+](=O)[O-])c1`, the activity change, negative = inhibition result was “inactive”.

As for `Cc1ccc(NC(=S)NC(=O)/C=C/c2ccc(Cl)cc2)cc1`, the activity change, negative = inhibition result was “inactive”.

As for `C[C@H]1Cc2c(COc3ccccc3)nc3c(c2CO1)CN(C(=O)NCc1ccco1)CC3`, the activity change, negative = inhibition is 1.43% [at 11.4 µM] (inactive).

In the case of `COc1ccc([N+](=O)[O-])cc1NC(=O)C(C)OC(=O)C1c2ccccc2Oc2ccccc21` (stereo not drawn), the activity change, negative = inhibition result was “inactive”.

`CCCCCCCC/C=C\CCCCCCCC(=O)NCC(=O)O`: the activity change, negative = inhibition entry was “inactive”.

`COCCN1C(=O)N[C@@H](CCc2ccccc2)[C@H](C(C)=O)[C@H]1C`: the activity change, negative = inhibition is 1.29% [at 11.4 µM] (inactive).

Consider `CCCCC/C=C\CC1OC1CCCCCCCC(=O)O` (stereo not drawn), for which the activity change, negative = inhibition result was “inactive”.

Consider `Cn1nccc1CNC(=O)c1ccnn1C`, for which the activity change, negative = inhibition entry is “inactive”.

For the molecule `CC(C)(C)C1CCC(=NNC(=O)c2ccc(Br)o2)CC1` (stereo not drawn), the activity change, negative = inhibition entry is “inactive”.

Take `O=C(Cn1cnc2ccccc21)N/N=C/c1ccco1`: the activity change, negative = inhibition result was “inactive”.

For the molecule `CC1=C(C(=O)Nc2cc(C)ccn2)C(c2cnn(C)c2)C2=C(CC(c3ccccc3)CC2=O)N1` (stereo not drawn), the activity change, negative = inhibition entry is “inactive”.

Consider `CCOC(=O)C1=C(NC(=S)NC(=O)c2ccccc2)c2ccccc2CC1(C)C`, for which the Potency is 25.1 µM (active).

For `CC(Nc1oc(-c2ccccc2)nc1-c1ccccc1)c1ccccc1` (stereo not drawn), the activity change, negative = inhibition entry is “inactive”.

For `CC(C)C(C)(C#N)NC(=O)CSc1nc2scc(-c3ccccc3)c2c(=O)[nH]1` (stereo not drawn), the activity change, negative = inhibition entry was “inactive”.

Turning to `O=C(O)c1ccc(N=NN2CCOCC2)cc1`, the activity change, negative = inhibition entry was “inactive”.

Regarding `O=C(NCc1cccs1)c1ccc(Br)o1`, the activity change, negative = inhibition result is “inactive”.

In the case of `COC(=O)C1=C(C(=O)OC)[C@@H]2N(C)c3ccccc3[C@@]23C[C@@H](C(=O)OC)N(S(=O)(=O)c2cccs2)C3=N1`, the activity change, negative = inhibition was -1.35% [at 11.4 µM] (inactive).

In the case of `c1ccc(C2=Nc3cccc4cccc(c34)N2)cc1`, the activity change, negative = inhibition result was “inactive”.

As to `Cc1ccc(-c2cc(C(=O)NCc3cn(C)nc3C)c3cc(Br)ccc3n2)cc1`, the activity change, negative = inhibition result was “inactive”.

`O=C(Cn1nc(CNc2ccc(Cl)cc2)[n+]2c1CCCCC2)c1ccc(Cl)cc1`: the activity change, negative = inhibition result was “inactive”.

Consider `NS(=O)(=O)c1ccc(CNC(=O)c2ccc(Cl)cc2[N+](=O)[O-])cc1`, for which the activity change, negative = inhibition result was “inactive”.

As for `COc1cc(NS(=O)(=O)c2ccc(N=Cc3c(C)[nH]n(-c4ccccc4)c3=O)cc2)nc(OC)n1`, the activity change, negative = inhibition result is “inactive”.

For the molecule `COc1ccc(-c2nnc(SC(=O)N3c4ccccc4Sc4ccccc43)o2)cc1`, the Potency is 14.1 µM (active).

With `O=C(Cc1ccccc1)NC(=S)Nc1ccc(N2CCCCC2)cc1`, the activity change, negative = inhibition entry is “inactive”.

In the case of `CCCCC/C=C\C/C=C\C/C=C\CCCCCCC(N)=O`, the activity change, negative = inhibition result is “inactive”.

As to `CC(=O)c1ccc(NC(=S)NC(=O)CC(C)C)cc1`, the activity change, negative = inhibition entry is “inactive”.

Consider `CCCCC/C=C\C/C=C\C/C=C\CCCCC(=O)NCC(=O)O`, for which the activity change, negative = inhibition result is “inactive”.

As to `CN(C)CCCNC(=S)NCc1ccc(Cl)cc1`, the activity change, negative = inhibition result is “inactive”.

As for `CCCCOc1ccc(C(=O)N/C(=C/C=C/c2ccccc2)C(=O)N2CCOCC2)cc1`, the activity change, negative = inhibition entry is “inactive”.

For `C[C@@H]1C(c2ccc(F)cc2)=NN(c2ccc(Br)cc2)[C@H]1C(=O)N1CCOC1=O`, the activity change, negative = inhibition is -4.22% [at 0.00818 µM] (inactive).

For the molecule `CCOC(=O)C1=C(C)c2ccccc2OC1C(=O)OCC` (stereo not drawn), the activity change, negative = inhibition was 1.63% [at 0.00818 µM] (inactive).

As for `C[C@H]1Cc2c(-c3ccccc3)nc3c(c2CO1)CN(S(=O)(=O)c1ccc(Cl)c2nonc12)CC3`, the activity change, negative = inhibition was -3.11% [at 11.4 µM] (inactive).

`COc1cccc(CC(=O)N2CCc3nc(COc4ccccc4)c4c(c3C2)CO[C@@H](C)C4)c1`: the activity change, negative = inhibition is -2.68% [at 11.4 µM] (inactive).

As for `COc1cc(-c2cc(C(=O)OCC(=O)Nc3ccc4c(c3)OCO4)c3ccccc3n2)cc(OC)c1OC`, the activity change, negative = inhibition entry was “inactive”.

With `Cc1cc2oc(=O)cc(-c3ccccc3)c2c(C)c1/C=C/c1ccc(F)cc1`, the activity change, negative = inhibition is -3.71% [at 0.00818 µM] (inactive).

Take `COc1ccc(CCNC(=O)COC(=O)C2CCCCC2)cc1`: the activity change, negative = inhibition entry is “inactive”.

On to `CCCC(=O)Nc1ccc(C(=O)N/N=C/c2ccc[nH]2)cc1`, for which the activity change, negative = inhibition result was “inactive”.
